This is an account of results in PubChem BioAssay.

Unmarked numbers belong to inactive results. No rule for the calls is given here.

This experiment has as its target Lethal factor (Bacillus anthracis) (UniProt P15917). Description: Bacillus anthracis lethal factor inhibition, microsphere flow cytometry protease assay, validation at 10 µM (AID 588461). To be noted: multiplex microsphere protease cleavage assay, active compounds read high.
As to `C#CCOc1ccc2c(C)cc(=O)oc2c1`, the inhibition was 4.6%.
To `O=C1[C@@H]2CSCN2C(=O)CN1Cc1ccc(F)cc1` belongs 3.4%.
In the case of `COc1ccccc1C(O)c1nccn1C` (stereo not given) it was 0.4%.
In the case of `COc1ccccc1/C=C/C(=O)OCCN1CCOCC1` it was -6.7%.
Turning to `C1COC(NC(C2CC2)C2CC2)=N1`, the inhibition is -5%.
In the case of `CCCCNc1cc(C(=O)O)cc(S(N)(=O)=O)c1Oc1ccccc1` it was -3.2%.
As for `CCc1cc(C(N)=S)ccn1`, the inhibition was -2.7%.
As to `Cc1ccsc1/C=C/C1=NCCCN1C`, the inhibition was -3.7%.
In the case of `CC1(C)C(=O)OC(C(=O)c2ccc(Cl)cc2)C(C)(C)C1=O` (stereo not given) it was -3.1%.
In the case of `CC1(C)NC(C(=O)O)Cc2c1[nH]c1ccccc21` (stereo not given) it was -2.8%; in that of `COc1ccc(C(=O)Nc2ccc(OC)c([N+](=O)[O-])c2)cc1Br`, 8.3%.
To `CC(C)(C)NCC(O)COc1ccccc1C(=O)CCc1ccccc1` (stereo not given) belongs -4.9%; to `CCCCCCCC(=O)OCC(=O)[C@@]1(O)CC[C@H]2[C@@H]3CCC4=CC(=O)CC[C@]4(C)[C@H]3[C@@H](O)C[C@@]21C`, 4.7%.
Regarding `Cc1ccc(C2CC(=O)C(C=NCCN3CCN(CC(=O)Nc4cc(C)cc(C)c4)CC3)=C(O)C2)cc1` (stereo not given), the inhibition is 0.4%.
As for `CNc1nc(Nc2ccccc2)nc(OCC(F)(F)F)n1`, the inhibition was -2.5%.
Consider `CC12CN3CC(C)(CN(C1)C3c1ccc(Br)cc1O)C2` (stereo not given), for which the inhibition was -7.5%.
In the case of `CCOC(=O)c1c(O)c2c([nH]c1=O)CCCC2` it was -3.9%; in that of `CN1CCC(=C2c3ccccc3CC(=O)c3sccc32)CC1`, -4%; in that of `O=C(Nc1cccc(C(=O)O)c1)/C(=C\c1ccccc1)NC(=O)c1ccccc1`, -0.8%.
In the case of `O=C(Cc1ccccc1)NCC(=O)OCC(=O)c1ccccc1Cl` it was -9.6%; in that of `Cc1ccc2[nH]c(=O)c(Cc3ccccc3)c(O)c2c1`, 2.6%.
To `Cc1cccc(C)c1NC(=O)C1CCCCN1C` (stereo not given) belongs -7.9%.
Take `CCN(CC)C1=C(Cl)C(=O)C(Cl)C12OCCO2` (stereo not given): the inhibition is -1%.
`CCc1cccc(OC2OC(CO)C(O)C(O)C2NC(C)=O)c1` (stereo not given): the inhibition was -4.6%.
On to `COc1ccccc1CCn1cnc2c3cc(C)ccc3n(C)c2c1=O`, for which the inhibition was -9.2%.
`COc1ccc(CCNC(=O)c2ccc(Cl)cc2)cc1OC`: the inhibition was -4.6%.
As for `COc1ccc(N2C(=O)C3CCCN3C2=O)cc1` (stereo not given), the inhibition was -0.1%.
In the case of `CC1/C(=C\c2ccc(Cl)cc2)C(=O)C2CC1C2(C)C` (stereo not given) it was -9.7%.
In the case of `CN(C)c1cc(NC(=O)CN2CCOCC2)c2ccccc2n1` it was -4.6%; in that of `CCOc1ccccc1Oc1coc2cc(OCC(=O)O)ccc2c1=O`, 0.2%; in that of `Cc1cc(O)c2/c(=N\N)c(-c3csc(C)n3)coc2c1`, 2.2%.
Take `CC1(C)Cc2ccccc2C(C(Cc2ccccc2)C(N)=O)=N1` (stereo not given): the inhibition is -3.2%.
In the case of `Nc1ccc(S(N)(=O)=O)cc1N`, the inhibition was -20%.
As for `CC(C)c1ccc(/C=C/C(=O)O)cc1`, the inhibition is 11%.
To `CC(C[N+](C)(C)C)OC(N)=O` (stereo not given) belongs 6.6%.
Take `COc1ccc2c(c1OC)C(=O)N1C2SC[C@H]1C(=O)NC1CC(C)(C)NC(C)(C)C1` (stereo not given in full): the inhibition is -2.4%.
In the case of `N=c1nc(N2CCCCC2)cc(N)n1O` it was 0.9%; in that of `CC1=C(C)C(=O)C(CCCCC#CCCCC#CCO)=C(C)C1=O`, -2.3%; in that of `O=c1[nH]cc(F)c(=O)[nH]1`, -1.9%.
With `CCNC(=S)Nc1ccc(OC(F)(F)F)cc1`, the inhibition was 3%.
